According to PubChem BioAssay AID2284425 (EPA ToxCast):
Inconclusive results are not listed. Calls of active or inactive are those of the source. How the source made its calls: active means hit-call score of the fitted dose curve at least 0.9, where 1 is the maximum; inconclusive means response in the unintended direction; inactive means score below 0.9.

Each molecule was assayed on Brachyury (BRA), TBXT (gene 6862) (assay: CCTE_Deisenroth_DEVTOX-GLR_Ecto_BRA: CCTE's DevTox GLR-Ecto Assay Evaluation of Brachyury (BRA) Protein Expression, Deisenroth Lab).
Description: CCTE_Deisenroth_DEVTOX-GLR_Ecto assay is a cell-based, multiplex-readout assay that uses RUES2-GLR, a human pluripotent cell line, with measurements taken at 48 hours after chemical dosing in a 384-well microplateCCTE_Deisenroth_DEVTOX-GLR_Ecto_BRA is 1 of 4 assay components calculated from the CCTE_Deisenroth_DEVTOX-GLR_Ecto assay and it measures an the percentage of cells in an mesoderm state. Using a type of inducible fluorescent protein reporter, gain-of-signal activity can be used to understand changes in gene expression with fluorescent microscopy. The percentage of BRA+ cells are determined by calculating the number of BRA+ cells divided by the cell count. To generalize the intended target to other relatable targets, this assay component is annotated to the transcription factor intended target family, where the subfamily is T-box protein.Data from the assay component CCTE_Deisenroth_DEVTOX-GLR_Ecto_BRA was analyzed as 1 assay endpoint. The endpoint is the percent BRA+ cell population minus the 0.2% DMSO control in the CCTE_Deisenroth_DEVTOX-GLR_Ecto assay. Furthermore, this assay endpoint can be referred to as a secondary readout, because this assay has produced multiple assay endpoints where this one serves as a measure of mesoderm differentiation.
All assay protocols are aligned to the DevTox GLR-Endo assay workflow (Gamble 2022). Cells are seeded into 384-well microplates for 24 hours prior to initiating differentiation in defined media for a total duration of 48 hours. A total of two chemical exposures are administered in 24-hour intervals during the 48-hour differentiation period. At the assay termination point, cells are fixed and stained with a fluorescent dye demarcating the nucleus. High-content imaging is used to acquire brightfield and fluorescent channel images across 5 fields per well. Cell identification and mean biomarker fluorescence intensities are calculated with image analysis software to determine the total cell counts for viability assessment and the biomarker expression frequency for each lineage-dependent assay. A typical experimental design tests a 10-point concentration series (1 nM - 200 uM) for 28 compounds in single technical replicate. Assay plate controls include non-differentiated pluripotent cells (baseline control), lineage-specific differentiated cells (differentiation control), and DMSO solvent exposed differentiated cells (solvent control). Experiments typically comprise a minimum of four experimental replicates (n=4).
With `O=C1NC(=O)C(c2ccccc2)(c2ccccc2)N1` the outcome was “inactive”. In the case of `Nc1nc2ncc(CNc3ccc(C(=O)N[C@@H](CCC(=O)O)C(=O)O)cc3)nc2c(=O)[nH]1`, the outcome is reported as “inactive”. With `CS(=O)(=O)OCCCCOS(C)(=O)=O` the outcome was “inactive”. With `O=C1NS(=O)(=O)c2ccccc21` the outcome was “inactive”. In the case of `CCN(CC)CCNC(=O)c1c(C)[nH]c(/C=C2\C(=O)Nc3ccc(F)cc32)c1C`, the AC50 is reported as 1.12 µM (active). For `O=c1[nH]cc(F)c(=O)[nH]1`, the AC50 was 1.95 µM (active). For `Nc1cccc2c1C(=O)N(C1CCC(=O)NC1=O)C2=O` (stereo not given), the AC50 was 39.1 µM (active). With `CC(C)(c1ccc(O)cc1)c1ccc(O)cc1` the outcome was “inactive”. `CC(=O)Nc1ccc(O)cc1` was tested, and the outcome was “inactive”. For `CC1=C(/C=C/C(C)=C/C=C/C(C)=C\C(=O)O)C(C)(C)CCC1`, the AC50 was 143 µM (active). `CC1=C(/C=C/C(C)=C/C=C/C(C)=C/C(=O)O)C(C)(C)CCC1` was tested, and the AC50 was 142 µM (active). With `CCCC(CCC)C(=O)O` the outcome was “inactive”. With `CC/C(=C(/CC)c1ccc(O)cc1)c1ccc(O)cc1` the outcome was “inactive”. For `CC1(C)S[C@@H]2[C@H](NC(=O)Cc3ccccc3)C(=O)N2[C@H]1C(=O)O`, the outcome was “inactive”. In the case of `CN(Cc1cnc2nc(N)nc(N)c2n1)c1ccc(C(=O)N[C@@H](CCC(=O)O)C(=O)O)cc1`, the outcome is reported as “inactive”.
